Source: PubChem BioAssay AID1662 (Broad Institute, 2009)
The whole screen tested about 300,000 compounds, of which about 4,000 (1.3%) were called active. The list comes from a sample in which actives are over-represented; it also holds similar structures and randomly drawn compounds. Values without a mark were called inactive.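 Rule for the calls: active = mean replicate score, as percent of positive control median, at least 50; inconclusive = mean below 50 but one replicate at or above 50; inactive = mean and every replicate below 50.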

Assay: S. pyogenes SKKanGAS growth inhibitors in kanamycin, primary screen, streptokinase expression inhibitor project, SKKanGAS strain, BacTiter-Glo luminescence (AID 1662);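 note: strain carries kanamycin resistance gene driven by streptokinase promoter and grows in 40 µg/ml kanamycin; loss of luminescence reflects streptokinase promoter inhibition or plain growth inhibition; 0% = median of DMSO wells and 100% = positive control at its reference dose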
Conditions: 6 h, at 7.5 µM, stronger effect = higher value
With `Clc1cccc(N=C2NN=C(c3ccc4c(c3)OCCO4)CS2)c1` the inhibition was 21.6%.
`FC(F)(F)c1cc(-c2cccs2)nc(NCc2ccco2)n1` gave an inhibition of -2.9%.
For `O=C(Cc1csc(Nc2nc(=S)[nH]c3ccccc23)n1)NCCCN1CCN(c2cccc(Cl)c2)CC1`, the inhibition was 67.8% (active).
In the case of `CCOC(=O)C1=C(C)N=C2c3ccccc3C(=O)C2C1c1ccc(Br)cc1` (configuration not stated), the inhibition is reported as 38.8%.
With `c1ccc(-c2cc3c(NCC4COc5ccccc5O4)ncnc3s2)cc1` (configuration not stated) the inhibition was 74.2% (active).
`COCC(C)n1c(C)cc(C(=O)CSc2cc(C)c3ccccc3n2)c1C` (configuration not stated) showed an inhibition of 2.07%.
Compound `O=C(CC1CCCCC1)Nc1c2c(nn1-c1ccc(F)cc1)CS(=O)(=O)C2` has an inhibition of -9.45%.
`CCOc1cc(NC(=O)CCl)c(OCC)cc1NC(C)=O` showed an inhibition of -2.78%.
`CCCCCCn1cc(C(=O)O)c(=O)c2cc(F)c(N3CCCCC3)cc21` showed an inhibition of 10%.
For `CC(=O)Nc1ccc(NC(=O)C(C)n2c3ccccc3c3nc(=O)cc(C)n32)cc1` (configuration not stated), the inhibition was 3.43%.
`CCOC(=O)c1c(-c2ccc(C)cc2)csc1/N=C(\C)C1=C(O)c2ccccc2C1=O` gave an inhibition of 8.34%.
Compound `CCN1C(=O)[C@H]2[C@@H](c3ccc(-c4ccc(F)cc4)cc3)N[C@@](Cc3ccccc3)(C(=O)OC)[C@H]2C1=O` has an inhibition of 9.27%.
`Cc1nn(-c2ccccn2)c2c1C(c1ccncc1)C1=C(CC(C)(C)CC1=O)N2` (configuration not stated) showed an inhibition of -3.06%.
For `Cc1ccccc1C(=O)OC1OC(=O)C(Cl)=C1Nc1ccccc1` (configuration not stated), the inhibition was 3.76%.
For `COc1ccc(Cl)cc1C(=O)NNC(=S)NC(=O)/C=C/c1ccco1`, the inhibition was 80.2% (active).
For `O=S(=O)(NCC1CC1)c1ccc(F)c(Cl)c1`, the inhibition was -1.69%.
For `Nc1ccc(S(=O)(=O)Nc2nccc(/C=C/c3ccc(Br)s3)n2)cc1`, the inhibition was 2.22%.
With `COC(C/C=C/C(=O)[C@@H](C)OCc1ccccc1)OC` the inhibition was -2.55%.
Compound `COc1cccc(CN(C)CC2CCCN(CCc3ccc(Cl)cc3)C2)c1OC` (configuration not stated) has an inhibition of -0.785%.
`COCC1CCCN(C(=O)c2ccc3oc(C(C)C)nc3c2)C1` (configuration not stated) showed an inhibition of -3.17%.
In the case of `CCOC(=O)c1ccc(NC(=O)c2nc[nH]c2C(=O)N[C@@H](CCCCNC(=O)OC(C)(C)C)C(=O)OC(C)(C)C)cc1`, the inhibition is reported as 50.8% (active).
With `COc1ccc(CCNC(=O)C(=O)NCC2OCCN2S(=O)(=O)c2cccs2)cc1OC` (configuration not stated) the inhibition was -1.24%.
Compound `COc1ccc(N=Nc2c(-c3ccc(OC)cc3)[nH]oc2=O)cc1` has an inhibition of 6.47%.
With `O=C(Nc1nnc(-c2ccco2)o1)c1ccc(S(=O)(=O)N2CCOCC2)cc1` the inhibition was 1.36%.
With `Clc1ccc(Nc2nc(-c3cccs3)cs2)nc1` the inhibition was 64.4% (active).
For `O=C(Nc1cccc(-c2nc3ccccc3[nH]2)c1)c1ccc(C(=O)Nc2cccc(-c3nc4ccccc4[nH]3)c2)cc1`, the inhibition was 64% (active).
`Cc1ccc(C)c(C(C)NC(=O)C2CCCO2)c1` (configuration not stated) gave an inhibition of 1.89%.
For `O=C(Cc1c(F)cccc1Cl)N1CCN(C(=O)c2ccco2)CC1`, the inhibition was -1.63%.
`Cc1ccsc1CNn1cnnc1SCc1ccccc1F` showed an inhibition of -0.394%.
`Cc1ccc(CN2CCC(N3CCC(C(=O)NCC4CCCO4)CC3)CC2)o1` (configuration not stated) showed an inhibition of 4.3%.
Compound `COc1ccc(NC(=O)CN(C)C(=O)/C=C/c2cn(Cc3ccccc3)nc2-c2cccnc2)cc1` has an inhibition of 18.3%.
In the case of `CCOC(=O)c1oc2ccccc2c1NC(=O)c1cccs1`, the inhibition is reported as -5.47%.
Compound `Cc1occc(=O)c1OCc1c(Cl)cccc1Cl` has an inhibition of 1.59%.
For `CCCCN(CC)C(=S)Nc1ccc2nc3n(c(=O)c2c1)CCCCC3`, the inhibition was 2.4%.
In the case of `CC(C)C1N=C2c3ccccc3N=C(SCC(=O)c3ccc(O)c(O)c3)N2C1=O` (configuration not stated), the inhibition is reported as 19%.
Compound `COC(=O)c1ccc([C@@H](O)[C@H](C)C(=O)CC(=O)OC(C)(C)C)cc1` has an inhibition of -0.38%.
For `Cc1ccc(C)c(N2CCN(C(=O)CCCCCn3c(=S)[nH]c4ccc(N5CCOCC5)cc4c3=O)CC2)c1`, the inhibition was 50.8% (active).
`CCCCc1nc(NCCN)c(C#N)c2c1CSC(C)(C)C2` showed an inhibition of -15.3%.
In the case of `CCCCn1c(SCC(=O)NCC2CCCO2)nc2ccc(N3CCOCC3)cc2c1=O` (configuration not stated), the inhibition is reported as 2.53%.
With `NC(=O)C1CC(=O)N(c2ccc(OCC(=O)NCc3ccccc3)cc2)C1` (configuration not stated) the inhibition was 1.49%.
`Cc1cccc(-n2c(SCC(N)=O)nc3c(c2=O)C2(CCCCC2)Cc2ccccc2-3)c1` showed an inhibition of 13.1%.
With `CCCn1c(NC(=O)C23CC4CC(CC(O)(C4)C2)C3)nc2ccccc21` the inhibition was 54.4% (active).
With `COc1cccc2sc(Nc3nc(C)c(C(C)=O)s3)nc12` the inhibition was 53.7% (active).
`CN(CCc1ccccn1)S(=O)(=O)c1ccc2c3c(cccc13)C(=O)N2` showed an inhibition of -0.86%.
`Cc1ccc2c(c1)-c1c(ssc1=S)C(C)(C)N2C(=O)CN1C(=O)c2ccccc2C1=O` showed an inhibition of 24.3%.
`CC(C)(C)c1cc2cccnc2n1Cc1cccc(F)c1` gave an inhibition of -3.63%.
In the case of `CCn1cc(CCC(=O)NCc2ccc(F)cc2)c2ccccc21`, the inhibition is reported as 0.859%.
With `CC[C@H]1OC(=O)[C@H](C)[C@@H](O[C@H]2C[C@@](C)(OC)[C@@H](O)[C@H](C)O2)[C@H](C)[C@@H](O[C@@H]2O[C@H](C)C[C@H](N(C)C)[C@H]2O)[C@](C)(O)C[C@@H](C)[C@@H]2N[C@@H](COCCOC)O[C@H]([C@H]2C)[C@]1(C)O` the inhibition was 106% (active).
For `CC(=O)NC(=S)Nc1ccc(NC(=S)NC(=O)c2ccc([N+](=O)[O-])cc2)cc1`, the inhibition was 60.3% (active).
Work on `CN(C)Cc1ccc(F)cc1Sc1cc(Cl)ccc1Cl` yielded an inhibition of -3.54%.
Work on `NCC(=O)c1cccc2ccc[n+]([O-])c12` yielded an inhibition of -3.82%.
`Cc1ccc(S(=O)(=O)c2ccc(Cl)cc2)cc1S(=O)(=O)NC(C(=O)O)C(C)C` (configuration not stated) showed an inhibition of 0.0508%.
`Cc1cc(NC(=O)CSc2nc3cc(Cl)ccc3c(=O)n2Cc2ccco2)no1` gave an inhibition of 1.74%.
For `CC(C)=CCc1c(O)c(CC=C(C)C)c2occ(-c3ccc(O)cc3)c(=O)c2c1O`, the inhibition was 105% (active).
For `O=S(=O)(Nc1cccc(-c2ccc(N3CCOCC3)nn2)c1)c1ccc(Cl)c(Cl)c1`, the inhibition was 53.5% (active).
Work on `CN(C)CCCN(C(=O)c1ccc(S(=O)(=O)N2CCCCCC2)cc1)c1nc2cc3c(cc2s1)OCCO3` yielded an inhibition of -2.65%.
Work on `CC1CCc2c(nc3ncnn3c2Nc2ccc(OC(F)(F)F)cc2)C1` (configuration not stated) yielded an inhibition of 2.5%.
